# Shown are actives, neighbours in structure and some others; about 3.5% of the full set was active somewhere.
# GPR151 activ – activators of human GPR151; 650,000 compounds, 1% hits; activation, % at 11.2 µM; AID 1508602; Q8TDV0; PathHunter beta-arrestin GPR151 cells, luminescence; in the data active = activation above about 4.9%
# Target sequence (Q8TDV0 whole entry, looked up): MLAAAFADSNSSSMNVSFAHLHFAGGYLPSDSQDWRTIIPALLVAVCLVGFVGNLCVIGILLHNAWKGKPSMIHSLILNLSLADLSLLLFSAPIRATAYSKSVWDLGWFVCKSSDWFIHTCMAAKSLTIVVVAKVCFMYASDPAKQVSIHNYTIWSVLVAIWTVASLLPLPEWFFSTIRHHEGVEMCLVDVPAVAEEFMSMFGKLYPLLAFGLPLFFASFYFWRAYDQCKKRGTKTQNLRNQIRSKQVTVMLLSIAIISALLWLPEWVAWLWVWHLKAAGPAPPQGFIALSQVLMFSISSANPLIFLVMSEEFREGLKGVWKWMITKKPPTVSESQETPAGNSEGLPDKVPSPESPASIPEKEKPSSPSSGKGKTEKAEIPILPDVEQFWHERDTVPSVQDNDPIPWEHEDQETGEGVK
# TEAD-YAP inh – TEAD-YAP interaction inhibition | HEK-TIYL cells, TEAD-Gal4/YAP UAS-luciferase luminescence | 640,000 compounds, 1.4% hits | inhibition, % at 9.12 µM | AID 1259422; in the data active = inhibition above about 32%
# FBW7 activator – human FBW7 E3 ligase activation, primary screen. Q969H0. AlphaScreen FBW7–phospho-cyclin E peptide binding, activator screen. normalized activity (activation), % at 26.1 µM. 650,000 compounds, 0.13% hits; in the data active = normalized activity above about 1.9%;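 note: purified mutant Fbw7 with reduced substrate affinity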
# MITF inh – blocks human microphthalmia-associated transcription factor | AlphaScreen MITF homodimerization, bead proximity signal | inhibition, % at 2.6 µM | AID 1259374 | 650,000 compounds, 0.91% hits | O75030; in the data active = inhibition above about 50%
# MITF inh conf – human MITF inhibition, confirmation; shares compounds with MITF inh; AlphaScreen MITF homodimerization, biotin/His-MITF beads; inhibition, % at 2.6 µM; 4,700 compounds, 16% hits; AID 1259372;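 active = inhibition above a cutoff derived from the DMSO control wells, cut at about 28% in these data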;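 note: inhibitors lower the bead chemiluminescence by keeping MITF from dimerizing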
# AS interf DR – optically interferes with AlphaScreen signal in dose response; shares compounds with MITF inh; AID 1259373; 480 compounds, 6% hits; AlphaScreen optical interference counterscreen, cell-free; IC50, µM; call rule not given here
# AS interf ctr – AlphaScreen optical interference, counter-screen. shares compounds with MITF inh. LysRS AlphaScreen counterscreen, signal interference, triplicate. inhibition, % at 2.6 µM. 4,700 compounds, 7.6% hits;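 active = inhibition above a cutoff derived from the DMSO control wells, cut at about 30% in these data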
# Numbers stand for hits; i = inactive; nt = no result given.
SMILES,GPR151 activ,TEAD-YAP inh,FBW7 activator,MITF inh,MITF inh conf,AS interf ctr,others
Fc1ccccc1N1CCN(Cc2ccccn2)CC1,i,i,i,56,i,i,
COC(=O)C1=CN(Cc2ccccc2)C=C(C(=O)OC)C1c1ccc2c(c1)OCO2,i,i,i,i,nt,nt,
COc1cc(CN2CCN(Cc3ccccn3)CC2)cc(OC)c1OC,i,i,i,79,i,i,
C=CCNC(=O)/C(C#N)=C/c1c(Oc2ccc(C(C)(C)C)cc2)nc2c(C)cccn2c1=O,i,i,i,i,nt,nt,
Cc1ccc(NC(=O)C2CC(C(C)(C)C)CC(C(C)(C)C)C2)cc1 (configuration not stated),i,i,i,i,nt,nt,
NC(=O)c1c(NC(=O)C2CC2c2ccccc2)sc2c1CCCC2 (configuration not stated),i,i,i,i,nt,nt,
O=C(O)COc1ccc(N2C(=O)c3ccccc3C2=O)cc1,i,i,i,i,nt,nt,
Cc1ccc(S(=O)(=O)N2CCN(c3ccc(-n4nc(C)cc4C)nn3)CC2)c(C)c1,i,i,i,i,nt,nt,
N#Cc1ccc(OCCOCCn2cncn2)cc1,i,i,i,i,nt,nt,
COc1cc(C(=O)N2CCN(C3CCC(c4ccccc4)CC3)CC2)cc(OC)c1OC (configuration not stated),i,i,i,51,i,i,
O=C(/C=C/c1cccs1)N1CCN(c2ccc(-c3ccccn3)nn2)CC1,i,i,i,55.9,103.5,100.6,
COc1ccc(-c2nc(Nc3ccc(Oc4ccccc4)cc3)nc(OC)n2)cc1,i,i,i,i,nt,nt,
COCCNCCOc1c(C)cccc1C(C)(C)C,i,i,i,80.4,i,i,
O=C(O)C1CC(=O)N(c2ccc(O)cc2)C1 (configuration not stated),i,i,i,i,nt,nt,
O=C(Nc1cccc(F)c1)c1cc(S(=O)(=O)N2CCOCC2)ccc1Cl,i,i,i,i,nt,nt,
CC(=O)Nc1ccc(-c2nc3cc(C)ccc3o2)cc1,i,i,i,i,nt,nt,
CN(C)S(=O)(=O)Nc1ccc(N2CCC(NCCc3ccncc3)CC2)cc1,i,i,i,i,nt,nt,
CC(=O)N(/C=C1\Sc2ccccc2C1=O)c1ccc(I)cc1,i,i,i,i,nt,nt,
COc1ccc(NC(=O)c2oc(=O)c3ccccc3c2-c2ccccc2)c([N+](=O)[O-])c1,i,i,i,i,nt,nt,
O=C(NC(=O)N1CCCCC1)c1ccc(Cl)cc1,i,i,i,i,nt,nt,
O=S(=O)(c1ccccc1C(F)(F)F)N1CCC(c2nc3ccccc3[nH]2)CC1,i,i,i,73,78,i,AS interf DR=i
O=S(=O)(N=S(=O)(/C=C/c1ccccc1)c1ccccc1)c1ccccc1 (configuration not stated),i,34.9,i,84.3,28.4,i,AS interf DR=i
O=C(NCCOc1cc(N2CCCCC2)ncn1)c1cc2ccccc2oc1=O,i,i,i,i,nt,nt,
Fc1cccc(CN2CCN(C3CCCCCC3)CC2)c1,i,i,i,65.9,i,i,
O=C(O)c1cccc(S(=O)(=O)N2CCC(c3nc4ccc(Cl)cc4[nH]3)CC2)c1,i,i,i,69,i,i,
SMILES,GPR151 activ,TEAD-YAP inh,FBW7 activator,MITF inh,MITF inh conf,AS interf ctr,others
c1cnc2c(-c3cnc4c(N5CCOCC5)nccn34)cccc2c1,i,i,i,i,nt,nt,
CCc1[nH]nc2c1C(c1ccc(O)cc1)C(C#N)=C(N)O2 (configuration not stated),i,i,i,i,nt,nt,
Cc1cc(OCCN2CCC(C)CC2)ccc1[N+](=O)[O-],i,i,i,52,i,i,
COc1ccccc1Cc1nc2ccccc2nc1SCC(=O)Nc1ccc(OC)c(OC)c1,i,i,i,73,i,i,
Cc1cc(C)c(OCCOCCN2CCN(C)CC2)c(Cl)c1,i,i,i,67,i,i,
Clc1cccc(N2CCN(Cc3ccco3)CC2)c1,i,i,i,i,nt,nt,
Cc1ccc(C(C)C)cc1OCCNC(C)C,i,i,i,89,i,i,
Cc1cc(C)cc(NC(=O)COC(=O)c2cc[n+]([O-])cc2)c1,i,i,i,i,nt,nt,
CC(C)NCC(O)CNC(C)C1COc2ccccc2O1 (configuration not stated),i,i,i,i,nt,nt,
COc1cc(C(=O)Nc2c(C)cccc2C(=O)O)cc(OC)c1OC,i,i,i,i,nt,nt,
COc1cccc(C(=O)N2CCN(Cc3ccccn3)CC2)c1,i,i,i,92,i,i,
O=C(c1ccc(Br)cc1)N1CCN(c2ccc([N+](=O)[O-])c(NCc3ccccc3)c2)CC1,i,i,i,i,nt,nt,
CCCCC(=O)Nc1cc(OC)c(NC(=S)NC)cc1OC,i,i,i,75.5,i,i,
CC(C)CC(=O)N1CCN(Cc2cccc(C(F)(F)F)c2)CC1,i,i,i,56,i,i,
O=C(CN1CCN(c2nc(-c3ccccc3)cs2)CC1)Nc1ccccc1[N+](=O)[O-],i,i,i,i,nt,nt,
CC1CCCC(N2CCN(Cc3ccc([N+](=O)[O-])cc3)CC2)C1 (configuration not stated),i,i,i,93.8,i,i,
CCOc1ccccc1NC(=O)C1CCCN(S(=O)(=O)c2cnc[nH]2)C1 (configuration not stated),i,i,i,i,nt,nt,
Cc1cc(C(=O)CCl)c(C)n1Cc1cccs1,i,i,i,i,nt,nt,
O=C1N[C@H](Cc2ccc(O)cc2)C(=O)N2CCN(C(=O)NC3CCCCC3)C[C@H]12,i,i,i,76,70,i,AS interf DR=i
Cc1cc2c(Cc3cccs3)n[nH]c(=O)c2c(=O)[nH]1,i,i,i,i,nt,nt,
Cc1nc2ccccn2c1-c1csc(N)n1,i,44.2,i,i,nt,nt,
COC(=O)C1C(O)=C(/C(C)=N/Nc2nc3ccccc3c3ccccc23)C(=O)CC1(C)C (configuration not stated),i,i,i,i,nt,nt,
Cc1ccc(S(=O)(=O)N2CCN(C(C)CC(=O)O)CC2)cc1 (configuration not stated),i,i,i,64.7,i,i,
O=[N+]([O-])c1ccccc1CN1CCN(c2ccccn2)CC1,i,i,i,54,i,i,
CN1CCCN(Cc2cccc(Oc3ccccc3)c2)CC1,i,i,i,54.8,i,i,
SMILES,GPR151 activ,TEAD-YAP inh,FBW7 activator,MITF inh,MITF inh conf,AS interf ctr,others
COc1ccc(/C=C/C(=O)NC(C)c2ccccc2)cc1 (configuration not stated),i,i,i,i,nt,nt,
COc1cccc(C(=O)N2CCN(Cc3ccccc3F)CC2)c1,i,i,i,58,i,i,
Cc1ccc(CN2CCN(CC3CC4C=CC3C4)CC2)cc1 (configuration not stated),i,i,i,74,i,i,
COc1ccc(COCC(O)CN2CCN(CCc3ccccn3)CC2)cc1 (configuration not stated),i,i,i,78,i,i,
CN(CCO)C1=CC(=[N+]2CCOCC2)CC(C)(C)C1,i,i,i,i,nt,nt,
CC1=C/C(=N\N=C2\NC(=O)C(CC(=O)Nc3ccc(C(=O)O)cc3)S2)CC(C)(C)C1 (configuration not stated),i,i,i,67.9,72.1,i,AS interf DR=i
Cc1ccc(C(=O)n2nc(-c3ccco3)nc2N)cc1,i,i,i,i,nt,nt,
CCOC(=O)C1CCN(S(=O)(=O)c2ccc(F)c(C(=O)Nc3ccc(Br)cc3F)c2)CC1,i,i,i,i,nt,nt,
CCC(C)(C(=O)NC1CCCC1)N(Cc1ccco1)C(=O)CNC(C)=O (configuration not stated),i,i,i,i,nt,nt,
COc1ccc(NC(=O)Cn2nnc(-c3ccccc3N)n2)cc1OC,i,i,i,58,i,i,

# High-throughput results deposited in PubChem by The Scripps Research Institute Molecular Screening Center.
